In PubChem BioAssay (NCI) one finds growth data, which are given here for 7 molecules.

Each structure is given as a SMILES string. The panel holds about 83,000 compounds, 20% with a hit somewhere; the sample as a whole holds those more often.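 Testing used 96-well plates and a 48-hour single-concentration exposure. Example: -40 means 40% of the starting cells died.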 Unmarked numbers belong to inactive results. Calls of active or inactive are those of the source. How the source made its calls: active means growth percent below 10; inactive means the rest.

What all share (assay): NCI-60 one-dose screen, 48 h (100 = growth as untreated, 0 = no growth, -100 = all killed)
The test system of one assay is DU-145 prostate. The note with it: 10 µM unless noted.
In a further assay the test system is K-562 leukemia. As to conditions: 10 µM unless noted.
The subject of the next assay is MALME-3M melanoma. As to conditions: 10 µM unless noted.
The test system of a further assay is MDA-MB-231 breast. As to conditions: 10 µM unless noted.
For another assay, the system named is RXF 393 renal. The note with it: 10 µM unless noted.
The test system of a further assay is SF-268 CNS. As to conditions: 10 µM unless noted.
A further assay concerns SF-295 CNS. The note with it: 10 µM unless noted.
For a further assay, the system named is SF-539 CNS. The note with it: 10 µM unless noted.
Another assay concerns UACC-257 melanoma. As to conditions: 10 µM unless noted.
The test system of another assay is HCT-15 colon. As to conditions: 10 µM unless noted.
A further assay has as its system HT29 colon. As to conditions: 10 µM unless noted.
A further assay concerns SNB-75 CNS. The note with it: 10 µM unless noted.
Another assay concerns SNB-19 CNS. As to conditions: 10 µM unless noted.
In the next assay the test system is U251 CNS. As to conditions: 10 µM unless noted.
The subject of a further assay is PC-3 prostate. As to conditions: 10 µM unless noted.
The test system of a further assay is SK-MEL-5 melanoma. As to conditions: 10 µM unless noted.
The next assay deals with UACC-62 melanoma. The note with it: 10 µM unless noted.
For another assay, the system named is LOX IMVI melanoma. As to conditions: 10 µM.
For another assay, the system named is SK-MEL-28 melanoma. The note with it: 10 µM unless noted.
For another assay, the system named is M14 melanoma. As to conditions: 10 µM unless noted.

Regarding `O=Nc1ccc2ccccc2c1O`, the growth in the assay with DU-145 prostate is 94.3%; with K-562 leukemia it was 80.9%; in the assay on MALME-3M melanoma, 63.4%; in the assay with MDA-MB-231 breast it was 54.6%; in the assay on RXF 393 renal, 93.8%; with SF-268 CNS, 91.6%. Besides, the growth with SF-295 CNS is 83%; in the assay with SF-539 CNS it was 108%; with UACC-257 melanoma, 18.3%; in the assay with HCT-15 colon, 66.5%; with HT29 colon it was 46.8%; in the assay with SNB-75 CNS, 120%. For the same molecule, the growth in the assay with SNB-19 CNS was 97.6%; in the assay with U251 CNS, 55.9%; in the assay with PC-3 prostate it was 44.9%; in the assay with SK-MEL-5 melanoma it was 47.6%; in the assay with UACC-62 melanoma, 27.1%; with LOX IMVI melanoma, 7.44% (active). Also, the growth in the assay on SK-MEL-28 melanoma is 83.8%.

As to `O=C1Nc2ccc(Br)cc2C1=O`, the growth in the assay with DU-145 prostate is 99.5%; with K-562 leukemia, 87.2%; in the assay on MALME-3M melanoma it was 102%; in the assay on MDA-MB-231 breast, 96.7%; in the assay on RXF 393 renal, 119%; in the assay with SF-268 CNS, 93.6%. In addition, the growth in the assay with SF-295 CNS is 99.1%; in the assay on SF-539 CNS, 98.3%; with M14 melanoma it was 98.4%; in the assay with HCT-15 colon, 100%; in the assay with HT29 colon it was 100%; in the assay on SNB-75 CNS, 92.7%. The growth with SNB-19 CNS was 101%; with U251 CNS, 98.5%; with PC-3 prostate it was 92.8%; with SK-MEL-5 melanoma, 101%; in the assay on UACC-62 melanoma it was 90.4%; in the assay on LOX IMVI melanoma, 87.4%.

`CCN(CC)CC(O)c1cc(-c2ccc(Cl)cc2)nc2cc(Cl)ccc12` (stereo not drawn): the growth in the assay on DU-145 prostate is 17.9%; with K-562 leukemia it was -27.2% (active); with MALME-3M melanoma it was 43%; in the assay with MDA-MB-231 breast, -3.65% (active); in the assay with RXF 393 renal, 28.9%; in the assay with SF-268 CNS, 42.1%. Further, the growth is 31.7% in the assay with SF-295 CNS; 18% with SF-539 CNS; -59.8% (active) with UACC-257 melanoma; 25.1% in the assay with HCT-15 colon; -50.1% (active) in the assay on HT29 colon; 38.3% in the assay with SNB-75 CNS. Also, the growth with SNB-19 CNS was 56.8%; with U251 CNS it was 8.59% (active); with PC-3 prostate it was 28.5%; in the assay with UACC-62 melanoma, -56.6% (active); with LOX IMVI melanoma it was 11%; with SK-MEL-28 melanoma, -56.6% (active).

Consider `N#CC(I)CS(=O)(=O)c1ccccc1` (stereo not drawn), for which the growth in the assay on DU-145 prostate was 100%; in the assay with K-562 leukemia, 80.6%; in the assay with MALME-3M melanoma it was -22.4% (active); with MDA-MB-231 breast, 98.3%; in the assay with RXF 393 renal it was 81.8%; in the assay with SF-268 CNS it was 86.8%. Besides, the growth with SF-295 CNS is 115%; in the assay with SF-539 CNS it was 95.6%; with UACC-257 melanoma, 73.1%; with HCT-15 colon, 64.2%; in the assay with HT29 colon it was 50.9%; in the assay with SNB-75 CNS, 95.5%. Further, the growth in the assay on SNB-19 CNS is 94.8%; in the assay on U251 CNS it was 91.2%; with PC-3 prostate, 90.8%; in the assay on SK-MEL-5 melanoma, 97.5%; with UACC-62 melanoma it was 84.4%; with LOX IMVI melanoma it was 70.8%. For the same molecule, the growth in the assay on SK-MEL-28 melanoma is 97%.

On to `CN(C)CCN(C)CC(C)(C)C(=O)/C=C/c1ccc(Cl)c(Cl)c1`, for which the growth with DU-145 prostate is -99.2% [100 µM] (active); in the assay on K-562 leukemia it was -21.1% [100 µM] (active); with MALME-3M melanoma, -95.5% [100 µM] (active); in the assay with MDA-MB-231 breast, -98% [100 µM] (active); with RXF 393 renal it was -95.1% [100 µM] (active); with SF-268 CNS, -54.8% [100 µM] (active). In addition, the growth with SF-295 CNS was -97.9% [100 µM] (active); in the assay with SF-539 CNS it was -99.3% [100 µM] (active); in the assay with UACC-257 melanoma it was -90.4% [100 µM] (active); in the assay with HCT-15 colon, -86.4% [100 µM] (active); in the assay on HT29 colon, -77.5% [100 µM] (active); in the assay with SNB-75 CNS it was -99.3% [100 µM] (active). Besides, the growth in the assay on SNB-19 CNS was -98.6% [100 µM] (active); with U251 CNS, -95.1% [100 µM] (active); in the assay on PC-3 prostate, -87.2% [100 µM] (active); with SK-MEL-5 melanoma, -99.3% [100 µM] (active); with UACC-62 melanoma, -95.6% [100 µM] (active); in the assay with SK-MEL-28 melanoma it was -98.6% [100 µM] (active).

For `O=C1C(=O)c2cc([N+](=O)[O-])ccc2-c2ccccc21`, the growth with DU-145 prostate is -99.2% (active); with K-562 leukemia, -9.39% (active); with MALME-3M melanoma it was -82.7% (active); in the assay with MDA-MB-231 breast it was -50.6% (active); in the assay with RXF 393 renal it was -97.2% (active); in the assay with SF-268 CNS, -84.4% (active). The growth in the assay on SF-295 CNS is -82.2% (active); with SF-539 CNS it was -93% (active); in the assay on UACC-257 melanoma, -94.5% (active); in the assay on HCT-15 colon, -53.7% (active); with HT29 colon, -79.4% (active); in the assay on SNB-75 CNS it was -98.2% (active). In addition, the growth was -93.8% (active) in the assay with SNB-19 CNS; -81.5% (active) in the assay on U251 CNS; -99.6% (active) in the assay with SK-MEL-5 melanoma; -94.2% (active) in the assay on UACC-62 melanoma; -88.4% (active) in the assay with LOX IMVI melanoma; -97% (active) in the assay with SK-MEL-28 melanoma.

Regarding `Clc1ccccc1C(c1ccccc1)(c1ccccc1)n1ccnc1`, the growth with DU-145 prostate is 60.1%; in the assay on K-562 leukemia, 17%; in the assay with MALME-3M melanoma, 39.7%; with MDA-MB-231 breast, 59.1%; with RXF 393 renal it was 23.6%; in the assay on SF-268 CNS it was 57.5%. Moreover, the growth was 19% in the assay with SF-295 CNS; 52% in the assay on SF-539 CNS; 54.4% with UACC-257 melanoma; 22.9% with HCT-15 colon; 27.4% with HT29 colon; 44.1% in the assay on SNB-75 CNS. Moreover, the growth with SNB-19 CNS is 58.4%; in the assay with PC-3 prostate, 19.6%; in the assay with SK-MEL-5 melanoma, -87% (active); with UACC-62 melanoma, 40.8%; in the assay on LOX IMVI melanoma, 36%; in the assay on SK-MEL-28 melanoma it was 55.5%.
